Among the data in PubChem BioAssay AID2284110 (EPA ToxCast) are AC50 values, retold here.

The structures appear in SMILES notation. Results filed as inconclusive are left out. The source made the active and inactive calls. How the source made its calls: active means hit-call score of the fitted dose curve at least 0.9, where 1 is the maximum; inconclusive means response in the unintended direction; inactive means score below 0.9.

Sequence of human Adrenoceptor Receptor alpha1A Antagonism, conducted at France lab site, ADRA1A (gene 148) (P35348 whole entry, looked up): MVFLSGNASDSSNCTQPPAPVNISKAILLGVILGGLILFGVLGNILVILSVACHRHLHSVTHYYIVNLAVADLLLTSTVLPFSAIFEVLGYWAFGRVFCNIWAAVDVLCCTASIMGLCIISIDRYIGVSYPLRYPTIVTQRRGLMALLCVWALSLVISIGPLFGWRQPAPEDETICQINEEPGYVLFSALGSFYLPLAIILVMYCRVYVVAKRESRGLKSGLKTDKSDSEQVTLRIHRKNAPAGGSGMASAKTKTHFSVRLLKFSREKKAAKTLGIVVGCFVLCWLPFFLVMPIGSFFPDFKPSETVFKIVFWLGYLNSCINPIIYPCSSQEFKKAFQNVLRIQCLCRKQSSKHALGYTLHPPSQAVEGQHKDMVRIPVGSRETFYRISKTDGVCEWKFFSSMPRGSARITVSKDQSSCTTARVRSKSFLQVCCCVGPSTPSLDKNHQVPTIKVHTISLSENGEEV

In the assay the target is human Adrenoceptor Receptor alpha1A Antagonism, conducted at France lab site, ADRA1A (gene 148) (UniProt P35348). As to the kind of experiment: ERF_FR_GPCR_hADRA1A: Eurofins (ERF) G Protein-Coupled Receptor (GPCR) Radioligand Binding LeadHunter Assay for human Adrenoceptor Receptor alpha1A Antagonism, conducted at France lab site. The protocol:
ERF_FR_GPCR_hADRA1A is a biochemical, single-readout assay that uses extracted gene-proteins in a cell-free assay. Measurements were taken 1 hour after chemical dosing in a 96-well plate. See alpha1A Human Adrenoceptor GPCR Binding (Antagonist Radioligand) Assay, Cerep.ERF_FR_GPCR_hADRA1A is an assay component calculated from the ERF_FR_GPCR_hADRA1A assay. It is designed to measure radioligand binding using a type of binding reporter as detected by scintillation counting with radiometry technology.Data from the assay component ERF_FR_GPCR_hADRA1A was analyzed at the assay endpoint, ERF_FR_GPCR_hADRA1A, in the positive analysis fitting direction relative to DMSO as the negative control and baseline of activity. Using a type of binding reporter, loss-of-signal activity can be used to understand changes in binding as they relate to gene ADRA1A. To generalize the intended target to other relatable targets, this assay endpoint is annotated to the gpcr intended target family, where the subfamily is adrenoceptor.
Human cells are incubated for 60 minutes in room temprature, using [3H]prazosin ligand at 0.1 Kd (nM) with WB-4101 control inhibitor.Test Sample Requirements: Minimum for 1) Screen: 60 ul of 10 mM stock -OR- 1 mg (pre-weighed) for […] uM final testing. 2) Dose Response: 90 ul of 10 mM stock -OR- 1 mg (pre-weighed) for a top concentration at 10 uM.
Take `COc1cc(/C=C/C(=O)CC(=O)/C=C/c2ccc(O)c(OC)c2)ccc1O`: the AC50 was 0.258 µM (active). With `O=C(/C=C/c1ccc(O)cc1)CC(=O)/C=C/c1ccc(O)cc1` the figure was 0.205 µM (active).
